Measurements as given in PubChem BioAssay (NCATS).
Inconclusive results are not listed. A number with no mark means an inactive call. The source made the active and inactive calls. Unless noted, the call rests on the fitted dose curve; in most records, active means well fitted inhibition curve with a large enough effect; inconclusive means small, poorly fitted or top-dose-only effect; inactive means no such curve, though single readings can be large or run the other way.

target: Mitogen-activated protein kinase 10 (Mus musculus) (UniProt Q61831); assay: JNK3 AlphaScreen Assay (AID 530; active means well fitted curve in either direction with a large enough effect, not every such curve was filed as active;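 further: kinase came from lysate of stimulated human HepG2 cells; signal reports phosphorylation of biotinylated GST-cJun 1-79 at Ser73 with 10 µM ATP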); details: JNK3 lysate, c-Jun phosphorylation; series mostly up to 57.1 µM; activity change, negative = inhibition: at the top concentration
How it was run: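 Pre-activated (IL-1β/TNFα) JNK3 in HepG2 lysates phosphorylates biotin-GST-cJun(1-79), 10 uM ATP; anti-phospho-cJun(Ser73) AlphaScreen read at room temperature, pH 7.6 Tris buffer. Compounds pre-incubated 15 min as titrations.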
On the % scale 0 is the no-effect control and ±100 the full control effect.

Row | Compound | activity change, negative = inhibition | outcome
1 | CC1N(P(=O)(c2ccccc2)c2ccccc2)CC(O)(c2ccccc2)CC12CC2 (configuration not stated) | -5.48% | –
2 | COC(=O)[C@H]1C[C@@H]1[C@H](NP(=O)(c1ccccc1)c1ccccc1)c1ccccc1 | – | inactive
3 | O=P(c1ccccc1)(c1ccccc1)N1CC2(CC2)CC(O)(c2ccccc2)C1 (configuration not stated) | -5.05% | –
4 | c1ccc2ncccc2c1 | -9.35% | –

target: Cytochrome P450 3A4 (Homo sapiens) (UniProt P08684); assay: qHTS Assay for Inhibitors and Substrates of Cytochrome P450 3A4 (AID 884); details: recombinant CYP3A4, Luciferin-PPXE luminescence; series mostly up to 57.1 µM; activity change, negative = inhibition: at the top concentration; further: nearly all actives have a fitted effect of over 50% in size; further: potency means the concentration at half of the fitted maximal effect
How it was run: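 20 nM human CYP3A4 with 25 uM Luciferin-PPXE (at KM) in 200 mM KPO4, preincubated 10 min with compound; NADPH regeneration started a 60 min RT reaction. Luciferin detected by luminescence, normalized to 57 uM ketoconazole as full inhibition.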

Chain of Cytochrome P450 3A4 (Homo sapiens) (P08684 whole entry, looked up): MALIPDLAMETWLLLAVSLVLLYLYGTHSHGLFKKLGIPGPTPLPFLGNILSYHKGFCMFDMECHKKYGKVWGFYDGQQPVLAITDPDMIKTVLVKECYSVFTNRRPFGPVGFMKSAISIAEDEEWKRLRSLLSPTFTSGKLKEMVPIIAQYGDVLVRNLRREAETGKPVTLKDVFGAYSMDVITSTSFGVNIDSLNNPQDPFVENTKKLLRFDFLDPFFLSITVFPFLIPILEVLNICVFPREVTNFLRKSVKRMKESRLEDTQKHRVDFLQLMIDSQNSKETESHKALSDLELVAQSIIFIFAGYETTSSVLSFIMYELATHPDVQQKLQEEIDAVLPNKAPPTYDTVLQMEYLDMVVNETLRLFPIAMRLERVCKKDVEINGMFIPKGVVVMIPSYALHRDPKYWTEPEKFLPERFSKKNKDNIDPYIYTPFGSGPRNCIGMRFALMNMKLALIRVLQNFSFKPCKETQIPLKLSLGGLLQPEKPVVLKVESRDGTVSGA

Row | Compound | activity change, negative = inhibition | Potency
5 | CC(=O)OC1C2CCC3C1(CC(O)[C@@]1(O)[C@@H](CC(O)C1(C)C)[C@]3(C)O)C[C@@]2(C)O (some centres not stated) | -13.4% | –
6 | CSc1nc(NC(C)C)nc(NC(C)C)n1 | 9.73% | –
7 | NCC(N)C(=O)c1ccccc1 (configuration not stated) | -26.5% | –
8 | C[C@H]1O[C@H](O[C@H]2[C@H](O)[C@@H](O)[C@@H](O)[C@H](O)[C@@H]2O)[C@@H](N)C[C@@H]1NC(=N)C(=O)O | -17.5% | –
9 | CCC1C2CC3C4N(C)c5ccccc5[C@]45CC(C2C5O)N3C1O (some centres not stated) | 4.33% | –
10 | COc1ccc(C(=O)O)cc1OC | -10.6% | –
11 | NC1C[C@H]1c1ccccc1 (some centres not stated) | -47.2% | –
12 | COc1ccc(CC2NC[C@H](O)[C@H]2OC(C)=O)cc1 (some centres not stated) | -10.5% | –
13 | N#Cc1c(Cl)c(Cl)c(Cl)c(C#N)c1Cl | – | 3.16 µM (active)
14 | CN(C)C1C(=O)C(C(N)=O)=C(O)[C@@]2(O)C(=O)C3=C(O)c4c(O)cccc4[C@@](C)(O)C3CC12 (some centres not stated) | -2.46% | –
15 | CC(=O)OCC1=C(C(=O)O)N2C(=O)C(NC(=O)CCCC(N)C(=O)O)C2SC1 (configuration not stated) | -4.99% | –
16 | CC(CO)NC(=O)C1C=C2c3cccc4[nH]cc(c34)C[C@H]2N(C)C1 (some centres not stated) | -1.78% | –
17 | O=C1CC[C@]2(O)C3Cc4ccc(O)c5c4C2(CCN3CC2CC2)C1O5 (some centres not stated) | 0.124% | –
18 | COC(=O)/C(C)=C\CC12OC(C)(C)C3CC(C=C4C(=O)c5c(OC)c6c(c(CC=C(C)C)c5OC431)OC(C)(CCC=C(C)C)C=C6)C2=O (configuration not stated) | – | 3.16 µM (active)
19 | OCC1OC(n2cnc3cc(Cl)c(Cl)cc32)C(O)C1O (configuration not stated) | -22.2% | –
20 | C[C@@]12C=CC(=O)C=C1CCC1C2CC[C@]2(C)C(=O)CCC12 (some centres not stated) | 46.2% | –
21 | CC(=O)Oc1c2c(c(CC=C(C)C)c3c1C(=O)C1=CC4CC5C(C)(C)OC(C/C=C(\C)C(=O)O)(C4=O)[C@]15O3)OC(C)(CCC=C(C)C)C=C2 (some centres not stated) | – | 12.6 µM (active)
22 | COc1ccc(C2Oc3c(I)c(OC)cc(OC)c3CC2O)cc1OC (configuration not stated) | – | 3.16 µM (active)
